# According to PubChem BioAssay (EPA / NIEHS):
# Results filed as inconclusive are left out. Some structures have more than one record in an assay (separate samples or runs), and their calls can disagree. Activity calls are given as the source filed them. Rule for the calls: active = hit-call score of the fitted dose curve at least 0.9, where 1 is the maximum; inconclusive = response in the unintended direction; inactive = score below 0.9.
# Target: Estrogen receptor (Homo sapiens) (UniProt P03372)
# Assay: ATG_ERa_TRANS: Attagene TRANS-FACTORIAL HepG2 Assay for human Estrogen Receptor alpha (ERa) (AID 2282970)
# Conditions: HepG2 Attagene TRANS ERa GAL4 reporter, mRNA
# Description: ATG_TRANS is a cell-based, multiplexed-readout assay that uses HepG2, a human liver cell line, with measurements taken at 24 hours after chemical dosing in a 24-well plate.ATG_ERa_TRANS is one of 30 assay component(s) measured or calculated from the ATG_TRANS assay. It is designed to make measurements of mRNA induction, a form of inducible reporter, as detected with fluorescence intensity signals by Reverse transcription polymerase chain reaction (RT-PCR) and Capillary electrophoresis technology.Data from the assay component ATG_ERa_TRANS was analyzed into 1 assay endpoint. This assay endpoint, ATG_ERa_TRANS, was analyzed in the positive analysis fitting direction relative to DMSO as the negative control and baseline of activity. Using a type of inducible reporter, measures of mRNA for gain-of-signal activity can be used to understand the reporter gene at the transcription factor-level as they relate to the gene ESR1. Furthermore, this assay endpoint can be referred to as a primary readout, because this assay has produced multiple assay endpoints where this one serves a reporter gene function. To generalize the intended target to other relatable targets, this assay endpoint is annotated to the nuclear receptor intended target family, where the subfamily is steroidal.
# Human liver HepG2 cells are transiently transfected with multiple reporter transcription units (MRTUs) in 6-well plates using FuGene 6 reagent (Roche; 3 ml FuGene/1 mg DNA). The MRTU constructs are regulated by a cis-regulating element (promoter). […] A major difference between the CIS and TRANS system is that in CIS activities of endogenous TFs are measured, whereas the TRANS assay evaluates changes in activities of exogenous, chimeric NR-Gal4 proteins. […] At the end of 24 hour incubation, total RNA was isolated using TriZol reagent (Invitrogen). The isolated RNA is then reverse-transcribed using oligo(dT) primer and Mo-MLV reverse transcriptase (Invitrogen) with DNAse I (Ambion) treatment for 30 min. The one-tenth of the produced cDNA was amplified by PCR using Taq DNA polymerase (Invitrogen) and two reporter sequence-specific primers. The PCR products were fluorescently labeled by primer extension with 6-arboxyfluorescein (6-FAM) 5'-labeled reporter sequence-specific primer (2 min at 95 C, 20 s at 68 C and 10 min at 72 C) and these products were digested with 5U of HpaI (New England Biolabs) for 2h at 37 C. […] The raw capillary electrophoresis data was processed using Attagraph software (Attagene).
# Estrogen receptor (Homo sapiens), sequence (P03372 whole entry, looked up): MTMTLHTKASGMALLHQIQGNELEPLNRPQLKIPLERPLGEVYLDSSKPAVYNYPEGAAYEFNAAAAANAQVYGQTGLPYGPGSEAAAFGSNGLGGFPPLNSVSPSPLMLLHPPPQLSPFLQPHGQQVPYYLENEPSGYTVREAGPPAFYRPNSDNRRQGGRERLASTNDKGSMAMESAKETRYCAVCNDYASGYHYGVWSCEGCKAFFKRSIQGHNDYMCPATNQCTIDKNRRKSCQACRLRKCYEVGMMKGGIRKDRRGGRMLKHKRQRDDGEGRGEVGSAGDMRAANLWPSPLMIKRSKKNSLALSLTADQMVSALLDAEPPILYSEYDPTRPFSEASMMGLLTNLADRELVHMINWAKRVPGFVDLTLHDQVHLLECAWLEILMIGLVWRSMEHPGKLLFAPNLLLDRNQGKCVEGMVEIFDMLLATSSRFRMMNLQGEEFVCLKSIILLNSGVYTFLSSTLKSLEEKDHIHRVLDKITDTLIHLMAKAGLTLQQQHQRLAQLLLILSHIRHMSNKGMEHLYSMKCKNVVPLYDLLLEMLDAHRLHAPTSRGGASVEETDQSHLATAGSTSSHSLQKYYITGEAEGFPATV
Compound,outcome,AC50
O=C(F)C(F)(F)C(F)(F)C(F)(F)C(F)F,inactive,
COCC1CCC(CO)CC1 (stereo not given),inactive,
COc1cc(OC)nc(NC(=O)NS(=O)(=O)Nc2ccccc2C(=O)N(C)C)n1,inactive,
CN(CCO)S(=O)(=O)C(F)(F)C(F)(F)C(F)(F)C(F)(F)C(F)(F)C(F)(F)C(F)(F)C(F)(F)F,inactive,
CCCCc1oc2ccccc2c1C(=O)c1cc(I)c(OCCN(CC)CC)c(I)c1,inactive,
FC(F)(F)C1(F)C(F)(F)C(F)(F)C(F)(F)C(F)(C(F)(F)F)C1(F)F (stereo not given),inactive,
CC1CCC(CO)CC1 (stereo not given),inactive,62.4 µM (active)
O=C(NCc1ncc(C(F)(F)F)cc1Cl)c1c(Cl)cccc1Cl,inactive,
CCCCCCCCCCCCCCCCCC[N+](C)(C)Cc1ccccc1,inactive,
Cc1cc(Cc2cc(C)cc(C(C)(C)C)c2O)c(O)c(C(C)(C)C)c1,inactive,
CCC(=O)O,inactive,
COc1cccc(O)c1,inactive,
O=C(O)C(F)(F)OC(F)(F)C(F)(F)OC(F)(F)C(F)(F)OC(F)(F)C(F)(F)C(F)(F)C(F)(F)F,inactive,26 µM (active)
O=C(O)c1cccc(C(=O)O)n1,inactive,
CCCCCCCCC1CCC(=O)O1 (stereo not given),inactive,
Cc1ccc2ccc3ccc(C)cc3c2c1,,7.58 µM (active)
Brc1cc(Br)c(Oc2c(Br)cc(Br)c(Br)c2Br)cc1Br,inactive,
OCC1CCC(CO)CC1 (stereo not given),inactive,
CCCCCCc1ccc(N)cc1,,11.6 µM (active)

Compound,outcome,AC50
CCOC(=O)c1nc(C(Cl)(Cl)Cl)n(-c2ccc(Cl)cc2Cl)n1,,25.7 µM (active)
CC(C)(C)c1ccc(CCC=O)cc1,,74 µM (active)
O=S(=O)(c1ccc(OCc2ccccc2)cc1)c1ccccc1O,inactive,
CC(=O)Nc1ccc(S(N)(=O)=O)cc1,inactive,
Cc1ccccc1C(OCCN(C)C)c1ccccc1 (stereo not given),inactive,
CCOC(C)=O,inactive,
CN(C)CCOC(c1ccccc1)c1ccccc1,inactive,
O=C1C=CC(=O)N1c1cccc(N2C(=O)C=CC2=O)c1,inactive,
Oc1c(Cl)ccc(Cl)c1Cl,inactive,
FC(F)(F)C1(F)C(F)(F)C(F)(F)C(F)(F)C1(F)F,inactive,
O=C(OC(=O)C(F)(F)C(F)(F)F)C(F)(F)C(F)(F)F,inactive,
c1cc2cccc3c4cccc5cccc(c(c1)c23)c54,inactive,
COCN(COC)c1nc(N(COC)COC)nc(N(COC)COC)n1,,49.3 µM (active)
C[N+](C)(CCCNS(=O)(=O)CCC(F)(F)C(F)(F)C(F)(F)C(F)(F)C(F)(F)C(F)(F)F)CC(=O)[O-],,0.0373 µM (active)
O=C1c2ccccc2C(=O)c2c(O)c(O)cc(O)c21,,4.9 µM (active)
O=CC(F)(F)C(F)(F)C(F)(F)C(F)F,inactive,
CCCCCCCCCCCC(=O)NCCCN(C)C,inactive,
Cc1cccc2c1ccc1ccccc12,,11.2 µM (active)
Cc1cncc(C)c1,inactive,
